Assay [1] in a line: qHTS assay to identify small molecule antagonists of the glucocorticoid receptor (GR) signaling pathway - cell viability counter screen (AID 720693). Further: nearly all actives have a fitted effect of over 55% in size. A general note: qHTS replaces the single test concentration by a dilution series.
The nature of assay [2]: qHTS assay for identifying genotoxic compounds that show differential cytotoxicity against isogenic chicken DT40 cell lines with known DNA damage response pathways - Rev3 mutant cell line (AID 743014). Further: nearly all actives have a fitted effect of over 55% in size. Further: potency means the concentration at half of the fitted maximal effect.
Assay [3] can be described thus: qHTS assay for identifying genotoxic compounds that show differential cytotoxicity against isogenic chicken DT40 cell lines with known DNA damage response pathways - Rad54/Ku70 mutant cell line (AID 743015). Further: nearly all actives have a fitted effect of over 60% in size.
A short description of assay [4]: qHTS assay to identify small molecule antagonists of the androgen receptor (AR) signaling pathway - cell viability counter screen (AID 743033; further: nearly all actives have a fitted effect of over 45% in size).
Assay [5] can be described thus: qHTS assay to identify small molecule antagonists of the androgen receptor (AR) signaling pathway using the MDA cell line - cell viability counter screen (AID 743041; further: nearly all actives have a fitted effect of over 45% in size). An outline of the steps: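 In this qHTS counter assay, fluorescence intensity after CellTiter-Fluor addition indicated viability of MDA-kb2 AR-luc cells given compounds and R1881 for 16 h at 37C.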

Assay [6] can be described thus: qHTS assay to identify small molecule antagonists of the thyroid receptor (TR) signaling pathway - cell viability counter screen (AID 743064). Further: nearly all actives have a fitted effect of over 50% in size. In short, it runs like this: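 Same-well viability check: GH3.TRE-Luc cells stimulated with 1 nM T3 alongside test compound for 23.5 h, followed by CellTiter-Fluor fluorescence.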
The nature of assay [7]: qHTS assay to identify small molecule antagonists of the thyroid receptor (TR) signaling pathway (AID 743065). Further: nearly all actives have a fitted effect of over 55% in size. Further: potency means the concentration at half of the fitted maximal effect. In short, it runs like this: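 GH3.TRE-Luc rat pituitary cells carrying two TR response elements driving luciferase were plated for 4 h, given compound plus 1 nM T3 (final), and incubated 23.5 h at 37 C. ONE-Glo luminescence measured reporter inhibition; CellTiter-Fluor fluorescence tracked cytotoxicity.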

The subject of assay [8] is thyroid hormone receptor (rat, GH3 cells). In words: qHTS assay to identify small molecule agonists of the thyroid receptor (TR) signaling pathway (AID 743066; calls by dose curve).
For assay [9], the target named is Estrogen receptor (Homo sapiens) (UniProt P03372). In words: qHTS assay to identify small molecule antagonists of the estrogen receptor alpha (ER-alpha) signaling pathway (AID 743069; active means well fitted curve in the direction sought with a large enough effect in the signal ratio in the repeat runs, not every such curve was filed as active; the % refers to the signal ratio). An outline of the steps: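 A 17beta-estradiol challenge was applied right after compound transfer to ER-alpha-UAS-bla HEK293 cells previously kept in charcoal-stripped serum. Plates stood 18 hr at 37C and 5% CO2; fluorescence was read following 2 hr FRET substrate loading at room temperature.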
Sequence of Estrogen receptor (Homo sapiens) (P03372 whole entry, looked up): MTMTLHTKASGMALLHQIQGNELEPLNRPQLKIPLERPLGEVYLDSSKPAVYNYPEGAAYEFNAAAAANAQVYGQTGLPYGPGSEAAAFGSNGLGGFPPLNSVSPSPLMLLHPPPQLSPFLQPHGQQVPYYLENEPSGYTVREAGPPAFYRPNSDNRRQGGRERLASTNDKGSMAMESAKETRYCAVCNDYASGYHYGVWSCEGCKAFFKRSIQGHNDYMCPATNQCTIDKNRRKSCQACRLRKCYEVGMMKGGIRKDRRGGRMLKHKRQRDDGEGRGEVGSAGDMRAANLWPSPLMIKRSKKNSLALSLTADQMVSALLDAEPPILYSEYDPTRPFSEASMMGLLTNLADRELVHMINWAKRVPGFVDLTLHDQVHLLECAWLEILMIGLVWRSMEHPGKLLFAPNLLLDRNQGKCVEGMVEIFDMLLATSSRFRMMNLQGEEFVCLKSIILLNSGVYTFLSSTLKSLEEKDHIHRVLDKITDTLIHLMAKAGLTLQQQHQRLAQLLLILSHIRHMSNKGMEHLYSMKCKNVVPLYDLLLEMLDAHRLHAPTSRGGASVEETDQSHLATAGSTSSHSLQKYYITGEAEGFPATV

A short description of assay [10]: qHTS assay to identify small molecule antagonists of the estrogen receptor alpha (ER-alpha) signaling pathway - cell viability counter screen (AID 743074; calls by dose curve;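 further: HEK293 cells carrying ER-alpha-UAS-bla reporter stimulated with 17beta-estradiol; nearly all actives have a fitted effect of over 45% in size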).
In assay [11] the target is Estrogen receptor (Homo sapiens) (UniProt P03372). In words: qHTS assay to identify small molecule agonists of the estrogen receptor alpha (ER-alpha) signaling pathway (AID 743075; calls by dose curve;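 further: HEK293 GripTite cells with ER-alpha and UAS-driven beta-lactamase reporter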).
For assay [12] the target is unchanged. In words: qHTS assay to identify small molecule agonists of the estrogen receptor alpha (ER-alpha) signaling pathway using the BG1 cell line (AID 743079). Further: nearly all actives have a fitted effect of over 20% in size. Further: potency means the concentration at half of the fitted maximal effect.
Assay [13] can be described thus: qHTS assay to identify small molecule antagonists of the estrogen receptor alpha (ER-alpha) signaling pathway using the BG1 cell line (AID 743080; calls by dose curve;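 further: BG1 cells stimulated with 17beta-estradiol alongside compound; series mostly up to about 70 µM; nearly all actives have a fitted effect of over 25% in size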). In short, it runs like this:
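Seeding, 24 h rest, compound transfer from DMSO, 17beta-estradiol addition, 21.5 h incubation, CellTiter-Fluor (30 min, 37 C), then ONE-Glo (30 min, room temperature): this sequence was run on BG1-Luc-4E2 reporter cells.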

Assay [14] is described as follows: qHTS assay to identify small molecule antagonists of the estrogen receptor alpha (ER-alpha) signaling pathway using the BG1 cell line - cell viability counter screen (AID 743081).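 Further: compound given together with 17beta-estradiol as the ER stimulus; series mostly up to about 70 µM; nearly all actives have a fitted effect of over 45% in size.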
In assay [15] the target is Aromatase (Homo sapiens) (UniProt P11511). As to the kind of experiment: qHTS assay to identify aromatase inhibitors (AID 743083). Further: series mostly up to about 70 µM; nearly all actives have a fitted effect of over 55% in size.
Sequence of Aromatase (Homo sapiens) (P11511 whole entry, looked up): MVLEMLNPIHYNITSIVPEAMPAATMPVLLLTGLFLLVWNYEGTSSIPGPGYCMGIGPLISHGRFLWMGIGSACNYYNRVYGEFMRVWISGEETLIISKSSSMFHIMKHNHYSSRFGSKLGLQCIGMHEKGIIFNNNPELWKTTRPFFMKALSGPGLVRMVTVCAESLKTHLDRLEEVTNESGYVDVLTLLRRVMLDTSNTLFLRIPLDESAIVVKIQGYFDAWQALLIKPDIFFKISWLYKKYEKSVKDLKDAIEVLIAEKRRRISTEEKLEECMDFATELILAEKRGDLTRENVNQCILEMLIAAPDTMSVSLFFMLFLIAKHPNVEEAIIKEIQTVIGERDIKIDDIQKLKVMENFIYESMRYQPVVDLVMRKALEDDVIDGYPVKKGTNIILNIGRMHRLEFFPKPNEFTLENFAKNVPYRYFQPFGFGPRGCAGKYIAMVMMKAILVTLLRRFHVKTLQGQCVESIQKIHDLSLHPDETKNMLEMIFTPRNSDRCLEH
A short description of assay [16]: qHTS assay to identify aromatase inhibitors - cell viability counter screen (AID 743084).
Assay [17] in a line: qHTS assay for identifying genotoxic compounds that show differential cytotoxicity against isogenic chicken DT40 cell lines with known DNA damage response pathways - wild type cell line (AID 743012). Further: nearly all actives have a fitted effect of over 60% in size. An outline of the steps: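 Luminescent ATP viability signal (CellTiter-Glo, 30 min RT) recorded after wild type DT40 cells were incubated with compounds for 40 h at 37 C/5% CO2.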

Molecules are shown by their SMILES. Records with an inconclusive call do not appear. Activity calls are given as the source filed them. Unless noted, the call rests on the fitted dose curve; in most records, active means well fitted curve in the direction sought with a large enough effect in the repeat runs; inconclusive means weak or mixed curves; inactive means no such curve, though single readings can be large; an effect the other way counts as inactive or inconclusive.

As to `CCCCOC(=O)[C@H](C)O`, the molecule was called inactive in assay [1], in assay [4], in assay [8], in assay [9], in assay [10] and in assay [13]. Moreover, in assay [15], the result was inactive. For the same molecule, the Potency result in assay [2], in assay [3], in [5], in [6], in assay [7] and in [11] was “inactive” each time. The Potency result in [12], in assay [14] and in assay [16] was “inactive” in each case.

For the molecule `C=C(C)c1cccc(C(C)(C)N=C=O)c1`, the result in assay [1], in [4], in assay [8], in [9], in assay [10] and in assay [13] was inactive. Also, the call in assay [15] was inactive. Besides, the Potency entry in assay [5], in assay [6], in assay [7], in [11], in assay [12] and in assay [14] was “inactive” in each case. Besides, the Potency result in assay [16] is “inactive”.

Consider `Cn1c(=O)c2[nH]c(Br)nc2n(C)c1=O`, for which the call in assay [1], in assay [4], in assay [8], in assay [10] and in [15] was inactive. The Potency entry in assay [2], in [3], in [5], in [14] and in [16] was “inactive” throughout. The Potency in [7] is 26.6 µM (active).

As to `C=C(C)[C@@H]1CC=C(C)CC1`, the molecule was classed as inactive in assay [1], in [9], in assay [10], in assay [13] and in [15]. The Potency in assay [2] is 68.6 µM (active). The Potency result in assay [5], in assay [6], in assay [11], in [14] and in [16] was “inactive” each time.

Consider `CN(C)C(C)(C)CO`, for which the call in assay [1], in assay [4], in assay [8], in [9], in assay [10] and in [13] was inactive. In addition, the molecule was classed as inactive in assay [15]. Moreover, the Potency entry in assay [2], in [3], in assay [5], in [6], in assay [7] and in assay [11] was “inactive” in each case. The Potency result in assay [14] and in [16] was “inactive” throughout. Moreover, the Potency in [12] is 77 µM (active).

With `COC(=O)c1cccc(Cl)c1`, the Potency result in assay [17], in assay [2], in assay [3], in [5], in assay [6] and in assay [7] was “inactive” in each case. Besides, the Potency result in assay [11], in [12], in assay [14] and in assay [16] was “inactive” throughout. In addition, the result in [4], in assay [8], in assay [9], in assay [10], in assay [13] and in assay [15] was inactive.

Consider `N[C@@H](Cc1ccc(O)cc1)C(=O)O`, for which the result in assay [1], in [8], in assay [10] and in assay [15] was inactive. The Potency result in assay [5], in [6], in assay [14] and in assay [16] was “inactive” in each case.

Consider `CCCCCCC1(C)CCC(=O)O1` (stereo unspecified), for which the molecule was classed as inactive in [1], in assay [8], in [9], in assay [13] and in [15]. The Potency result in [2], in assay [3], in assay [5], in [6], in assay [7] and in assay [11] was “inactive” in each case. Further, the Potency result in [12], in assay [14] and in [16] was “inactive” each time.

For the molecule `OCCN1CCOCC1`, the molecule was called inactive in assay [1], in [4], in assay [8], in [13] and in assay [15]. The Potency result in assay [2], in [3], in assay [5], in [6], in assay [7] and in assay [11] was “inactive” in each case. The Potency entry in assay [12], in [14] and in assay [16] was “inactive” in each case.

In the case of `O=C(O)CCCCCC(=O)O`, the Potency entry in [17], in assay [2], in assay [3], in [5], in assay [6] and in assay [7] was “inactive” throughout. Besides, the Potency result in [11], in [12], in assay [14] and in assay [16] was “inactive” throughout. The molecule was classed as inactive in [4], in [8], in [9], in assay [10], in assay [13] and in assay [15].

These data come from PubChem BioAssay (Tox21).
